Laboratory results from PubChem BioAssay (NCI).
The panel holds about 83,000 compounds, 20% with a hit somewhere; the sample as a whole holds those more often.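 Plates (96-well) were seeded with cells, treated with compound at one concentration, and incubated for 48 hours before percent growth was determined.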 Active and inactive are the calls of the source. How the source made its calls: active means growth percent below 10; inactive means the rest.

Key:
Test in all cases: NCI-60 one-dose screen, 48 h (100 = growth as untreated, 0 = no growth, -100 = all killed)
Conditions in all cases: 10 µM unless noted
NCI-H23 lung = system: NCI-H23 lung
NCI-H226 lung = system: NCI-H226 lung
NCI-H322M lung = system: NCI-H322M lung
HOP-62 NSCLC = system: HOP-62 NSCLC
NCI-H460 lung = system: NCI-H460 lung
NCI-H522 lung = system: NCI-H522 lung
A549/ATCC NSCLC = system: A549/ATCC NSCLC
786-0 renal = system: 786-0 renal
COLO 205 colon = system: COLO 205 colon
HOP-92 NSCLC = system: HOP-92 NSCLC

Measured: growth

CCCn1cc(-c2nc(Nc3ccc(C(=O)NCCCCNc4cccc5c4C(=O)N(C4CCC(=O)NC4=O)C5=O)cc3)nc3[nH]ccc23)cn1 (stereo not drawn)
active: NCI-H322M lung 7.64% | HOP-62 NSCLC -1.38% | COLO 205 colon -10.3%
inactive: NCI-H23 lung 65.3% | NCI-H226 lung 20.9% | NCI-H460 lung 107% | NCI-H522 lung 27% | A549/ATCC NSCLC 21.1% | 786-0 renal 22.9%

O=C(Cn1c(/C=C/c2cccc([N+](=O)[O-])c2)nc2ccccc2c1=O)Nc1ccccc1
inactive: NCI-H23 lung 77.2% | NCI-H226 lung 75.7% | NCI-H322M lung 83.9% | HOP-62 NSCLC 53.6% | NCI-H460 lung 67.2% | HOP-92 NSCLC 64.2% | NCI-H522 lung 91.8% | 786-0 renal 59.6% | COLO 205 colon 81.1%

CC(=O)Nc1ccc(-n2cnc3ccc(-c4ccc(O)cc4)cc32)cc1
inactive: NCI-H23 lung 41.3% | NCI-H226 lung 52.5% | NCI-H322M lung 44% | HOP-62 NSCLC 53% | NCI-H460 lung 38.7% | HOP-92 NSCLC 66% | NCI-H522 lung 54% | 786-0 renal 48.5% | COLO 205 colon 123%

O=S(=O)(Nc1cccc(-n2cnc3cc(-c4ccc(O)cc4)ccc32)c1)C1CC1
inactive: NCI-H23 lung 38.5% | NCI-H226 lung 19.3% | NCI-H322M lung 55.3% | HOP-62 NSCLC 44.1% | NCI-H460 lung 15.8% | HOP-92 NSCLC 87.9% | NCI-H522 lung 14.4% | 786-0 renal 40.1% | COLO 205 colon 25.8%

COc1ccc(/C=C/c2nc3ccccc3c(=O)n2CC(=O)Nc2ccc(OC)cc2)cc1
inactive: NCI-H23 lung 53.9% | NCI-H226 lung 61.1% | NCI-H322M lung 83.3% | HOP-62 NSCLC 51.7% | NCI-H460 lung 50.8% | NCI-H522 lung 70.3% | A549/ATCC NSCLC 46.9% | COLO 205 colon 87.8%
active: 786-0 renal -12.7%

Cc1cccc(-c2nc(Nc3ccc(C)c(S(N)(=O)=O)c3)c3ccccc3n2)c1
active: NCI-H522 lung -30.5%
inactive: NCI-H23 lung 12.9% | NCI-H226 lung 41.9% | NCI-H322M lung 34% | HOP-62 NSCLC 76.1% | NCI-H460 lung 19% | A549/ATCC NSCLC 26.5% | 786-0 renal 10.8% | COLO 205 colon 37.8%

CCCSc1nc(NCCc2c[nH]c3ccccc23)c(C#N)c(-c2ccccc2)n1
inactive: NCI-H23 lung 89.4% | NCI-H226 lung 65.4% | NCI-H322M lung 93.5% | HOP-62 NSCLC 65.4% | NCI-H460 lung 25% | HOP-92 NSCLC 78.9% | NCI-H522 lung 57.9% | 786-0 renal 74.7% | COLO 205 colon 62.8%

C/C(=N\Nc1ccc(S(N)(=O)=O)cc1)c1ccc(N=Nc2c(Nc3ccccc3)[nH][nH]c2=O)cc1
inactive: NCI-H226 lung 42.5%
active: NCI-H23 lung 0.196% | NCI-H322M lung 9.22% | HOP-62 NSCLC -17.8% | NCI-H460 lung 8.87% | HOP-92 NSCLC -7.76% | NCI-H522 lung -28.8% | 786-0 renal -45.3% | COLO 205 colon -10.5%

CN(C)c1ccnc(NCCCSC(c2ccccc2)(c2ccccc2)c2ccccc2)c1
active: NCI-H460 lung -19.2% | HOP-92 NSCLC -2.94% | 786-0 renal 8.23% | COLO 205 colon -74.6%
inactive: NCI-H23 lung 62.7% | NCI-H226 lung 53% | NCI-H322M lung 61.5% | HOP-62 NSCLC 74.3% | NCI-H522 lung 41.1%

COc1ccc2oc3c4[nH]c5ccccc5c4c4c(c3c2c1)C(=O)N(C(=O)OC(C)(C)C)C4=O
inactive: 786-0 renal 11.6%
active: NCI-H23 lung -19.9% | NCI-H226 lung -1.92% | NCI-H322M lung 3.12% | HOP-62 NSCLC -18% | NCI-H460 lung 4.57% | HOP-92 NSCLC -14.6% | NCI-H522 lung -30.7% | COLO 205 colon -40.9%

O=C(Cn1c(/C=C/c2ccccc2)nc2ccccc2c1=O)Nc1ccccc1
inactive: NCI-H23 lung 90.2% | NCI-H226 lung 60% | NCI-H322M lung 87.5% | HOP-62 NSCLC 57.5% | NCI-H460 lung 43.2% | NCI-H522 lung 57.2% | A549/ATCC NSCLC 38.2% | COLO 205 colon 79.3%
active: 786-0 renal 1.52%

COc1cc(-c2ccc(/C=N/NC(=O)c3[nH]c4ccc(Br)cc4c3-c3ccccc3)s2)cc(OC)c1OC
inactive: NCI-H23 lung 68.2% | NCI-H226 lung 54.4% | NCI-H322M lung 90.2% | HOP-62 NSCLC 74.2% | NCI-H460 lung 75.7% | HOP-92 NSCLC 69.7% | NCI-H522 lung 83.2% | 786-0 renal 58.3% | COLO 205 colon 108%

O=C(/C=C/c1ccc(-c2ccccc2)cc1)c1nc2ccccc2n1Cc1ccc(Br)cc1
inactive: NCI-H23 lung 24.7% | NCI-H226 lung 24.3% | NCI-H322M lung 72.4% | HOP-62 NSCLC 56.4% | NCI-H460 lung 16.8% | HOP-92 NSCLC 40.1% | NCI-H522 lung 71% | 786-0 renal 39.3% | COLO 205 colon 76.7%

O=C(O)c1ccc(-c2ccc(/C=N/NC(=O)c3[nH]c4ccc(Br)cc4c3-c3ccccc3)o2)cc1
active: HOP-62 NSCLC 9.47% | NCI-H460 lung 7.72% | HOP-92 NSCLC -8.72% | NCI-H522 lung -33.8%
inactive: NCI-H23 lung 18.3% | NCI-H226 lung 44.3% | NCI-H322M lung 37.5% | 786-0 renal 19.5% | COLO 205 colon 29.3%

CN(C)c1nc(NCCNS(=O)(=O)c2ccc(C(=O)/C=C/c3ccc(C(F)(F)F)cc3)cc2)nc(Nc2ccc(F)cc2)n1
inactive: NCI-H322M lung 27.7% | HOP-62 NSCLC 68.7% | A549/ATCC NSCLC 10.1%
active: NCI-H23 lung -5.94% | NCI-H226 lung -48.9% | NCI-H460 lung -19.6% | NCI-H522 lung -79.7% | 786-0 renal -75.7% | COLO 205 colon -47.5%

C=C1CC[C@@H]2[C@]3(C)COC(c4cn[nH]c4-c4cccc(Cl)c4)O[C@@H]3CC[C@@]2(C)[C@@H]1C/C=C1/C(=O)OCC1O (stereo partly drawn)
inactive: NCI-H322M lung 37.9%
active: NCI-H23 lung -79.8% | NCI-H226 lung -91.1% | HOP-62 NSCLC 0.166% | NCI-H460 lung -3.88% | NCI-H522 lung -60% | A549/ATCC NSCLC -19.2% | 786-0 renal -92.7% | COLO 205 colon -35%

Cc1ccc(-c2nnc3ccc(N/N=C/c4ccccc4)nn23)cc1
inactive: NCI-H23 lung 60.5% | NCI-H226 lung 98% | NCI-H322M lung 91.4% | HOP-62 NSCLC 88.5% | NCI-H460 lung 68.5% | HOP-92 NSCLC 70.5% | NCI-H522 lung 105% | 786-0 renal 99% | COLO 205 colon 98.4%

O=C(NNc1ccccc1)n1c(=O)c2ccccc2c(=O)n1-c1ccccc1
inactive: NCI-H23 lung 100% | NCI-H226 lung 95.7% | NCI-H322M lung 98.8% | HOP-62 NSCLC 90.7% | NCI-H460 lung 105% | HOP-92 NSCLC 93.9% | NCI-H522 lung 86.4% | 786-0 renal 92.5% | COLO 205 colon 109%

COc1ccc(C2=NN(c3ccccc3)C(c3ccc(OC)c(OCc4ccccc4)c3)C2)cc1OC (stereo not drawn)
inactive: NCI-H23 lung 99.8% | NCI-H226 lung 85.4% | NCI-H322M lung 102% | HOP-62 NSCLC 96.7% | NCI-H460 lung 105% | HOP-92 NSCLC 109% | NCI-H522 lung 78.2% | 786-0 renal 90.9% | COLO 205 colon 115%

CCOC(=O)c1ccc(Nc2nc(NN)nc(-c3ccc(OC)cc3)c2C#N)cc1
inactive: NCI-H23 lung 115% | NCI-H226 lung 112% | NCI-H322M lung 123% | HOP-62 NSCLC 109% | NCI-H460 lung 109% | NCI-H522 lung 103% | A549/ATCC NSCLC 105% | 786-0 renal 99.3% | COLO 205 colon 116%

Cc1ccc2c(N)c(C(=O)Nc3ccc(OC(F)(F)F)cc3)sc2n1
inactive: NCI-H23 lung 47.6% | NCI-H226 lung 47% | NCI-H322M lung 82.5% | HOP-62 NSCLC 68.4% | NCI-H460 lung 77.8% | HOP-92 NSCLC 59.1% | NCI-H522 lung 66.7% | 786-0 renal 97.5% | COLO 205 colon 92.4%

CN(C)c1ccnc(CNCCSC2(c3ccc(C(F)(F)F)cc3)c3ccccc3C=Cc3ccccc32)c1
active: NCI-H23 lung -39.1% | NCI-H460 lung -89.4% | HOP-92 NSCLC -10.1% | NCI-H522 lung -64.9% | 786-0 renal -22.4% | COLO 205 colon -82.3%
inactive: NCI-H226 lung 25.9% | NCI-H322M lung 42.9% | HOP-62 NSCLC 17.2%

C=C1CC[C@@H]2[C@]3(C)COC(c4cn[nH]c4-c4cccc(Br)c4)O[C@@H]3CC[C@@]2(C)[C@@H]1C/C=C1/C(=O)OCC1O (stereo partly drawn)
active: NCI-H23 lung -94.5% | NCI-H226 lung -88.4% | NCI-H322M lung -0.559% | HOP-62 NSCLC -58.3% | NCI-H460 lung -68.9% | NCI-H522 lung -56% | A549/ATCC NSCLC -17.4% | 786-0 renal -95.5% | COLO 205 colon -58.3%

COc1cc(OC)cc(-c2cc3ccc(N(C)C)cc3c(=O)[nH]2)c1
inactive: NCI-H23 lung 44.1% | NCI-H226 lung 23% | NCI-H322M lung 52.9% | HOP-62 NSCLC 53% | HOP-92 NSCLC 94.2% | 786-0 renal 29.9%
active: NCI-H460 lung 9.42% | NCI-H522 lung -19.2% | COLO 205 colon -44.8%

C/C(=N\N=C1/C(=O)Nc2ccc(Cl)cc21)c1ccc2c(c1)Nc1ccccc1S2
active: NCI-H23 lung -28.2% | NCI-H460 lung -21.9% | HOP-92 NSCLC -10.5% | NCI-H522 lung -34% | 786-0 renal -70% | COLO 205 colon -41.7%
inactive: NCI-H226 lung 31.3% | NCI-H322M lung 28.3% | HOP-62 NSCLC 19.3%

CCN(CC)c1ccnc(CNCCSC(c2ccccc2)(c2ccccc2)c2ccc(OC)cc2)c1
active: NCI-H23 lung -41.8% | NCI-H226 lung -7.73% | HOP-62 NSCLC -10.2% | NCI-H460 lung -87.3% | HOP-92 NSCLC -30% | NCI-H522 lung -67.8% | A549/ATCC NSCLC 2.36% | 786-0 renal -50.8% | COLO 205 colon -74%
inactive: NCI-H322M lung 21.8%

Nc1cc2ccccc2c(=O)n1NC(=O)c1ccc(I)cc1
inactive: NCI-H23 lung 97.3% | NCI-H226 lung 99.9% | NCI-H322M lung 98.6% | HOP-62 NSCLC 98.5% | NCI-H460 lung 100% | HOP-92 NSCLC 106% | NCI-H522 lung 93.1% | 786-0 renal 99.3% | COLO 205 colon 105%

COc1cc2c3c(n(CCCN4CCC[C@@H]4CO)c(=O)c2cc1OC)-c1cc2c(cc1C3=O)OCO2
active: NCI-H23 lung -85.7% | NCI-H226 lung -66.5% | NCI-H322M lung -96.5% | HOP-62 NSCLC -53.3% | NCI-H460 lung -71.8% | NCI-H522 lung -82.1% | A549/ATCC NSCLC -83.3% | 786-0 renal -86.3% | COLO 205 colon -68.3%
